Assay results from PubChem BioAssay (Tox21).
Where “and” joins values, the source holds several entries; their conditions need not be identical. Equal values may be shown once. Records with an inconclusive call do not appear. Calls of active or inactive are those of the source. Unless noted, calls come from the whole dose curve; as a rule, active = well fitted curve in the direction sought with a large enough effect in the repeat runs; inconclusive = weak or mixed curves; inactive = no such curve, though single readings can be large; an effect the other way counts as inactive or inconclusive.

Tests used:
[1] = qHTS assay to identify small molecule antagonists of the estrogen related receptor (ERR) signaling pathway from Tox21 library - cell viability counter screen (AID 1224834); note: nearly all actives have a fitted effect of over 30% in size; note: potency is the fitted concentration of half-maximal effect
Summary of the method: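 Viability readout (CellTiter-Fluor fluorescence, 30 min at 37 C) multiplexed with the ERR assay; cells treated 17.5 h at 37 C with compounds delivered in DMSO.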

[2] = qHTS assay to identify small molecule agonists of the constitutive androstane receptor (CAR) signaling pathway - cell viability counter screen (AID 1224836); note: nearly all actives have a fitted effect of over 45% in size; note: potency is the fitted concentration of half-maximal effect
Summary of the method: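 Fluorescence from CellTiter-Fluor indicates live cells after 23 h exposure. The human hepatoma line expresses hCAR and a CYP2B6-2.2kb reporter. Incubation medium contains 0.75 uM PK11195 (final).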

[3] = qHTS assay to identify small molecule antagonists of the constitutive androstane receptor (CAR) signaling pathway - cell viability counter screen (AID 1224837); note: nearly all actives have a fitted effect of over 45% in size; note: potency is the fitted concentration of half-maximal effect
Summary of the method: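 Fluorescence from CellTiter-Fluor served as the viability signal. Human hepatoma HepG2 cells stably bearing hCAR and CYP2B6-2.2kb received compound plus CITCO (50 nM final) for 23 hr.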

[4] = biological target: Nuclear receptor subfamily 1 group I member 3 (Homo sapiens) (UniProt Q14994); assay: qHTS assay to identify small molecule antagonists of the constitutive androstane receptor (CAR) signaling pathway (AID 1224838);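 note: HepG2 cells stably expressing hCAR with CYP2B6 luciferase reporter stimulated by CITCO; nearly all actives have a fitted effect of over 40% in size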; note: potency is the fitted concentration of half-maximal effect
Summary of the method: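 Quantitative HTS in double-stable HepG2-CYP2B6-hCAR cells. After 4 h plating, cells get compound (15 concentrations) and CITCO at 50 nM final, incubate 24 h at 37 C, then ONE-Glo luminescence is read.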

[5] = biological target: Nuclear receptor subfamily 1 group I member 3 (Homo sapiens) (UniProt Q14994); assay: qHTS assay to identify small molecule agonists of the constitutive androstane receptor (CAR) signaling pathway (AID 1224839); note: nearly all actives have a fitted effect of over 15% in size; note: potency is the fitted concentration of half-maximal effect;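 for activation: HepG2 cells stably carrying human CAR and a CYP2B6 luciferase reporter; % is set by controls: 0 for no effect and ±100 for the full control effect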
Summary of the method: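 Stable hCAR/CYP2B6-2.2kb HepG2 line in DMEM with 10% FBS; compounds (15 concentrations) and 0.75 uM PK11195 final, 24 h at 37 C/5% CO2, then ONE-Glo luminescence after 30 min.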

[6] = biological target: Thyrotropin receptor (Homo sapiens) (UniProt P16473); assay: qHTS assay to identify small molecule agonists of the thyroid stimulating hormone receptor (TSHR) signaling pathway (AID 1224843; calls by dose curve; note: nearly all actives have a fitted effect of over 45% in size; note: potency is the fitted concentration of half-maximal effect; for activation: % is set by controls: 0 for no effect and ±100 for the full control effect)
Summary of the method: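 Screening of the Tox21 10K collection used HEK293 cells engineered with TSHR at 800 cells per well. After a 30-min room-temperature compound exposure, HTRF cAMP reagents were added and fluorescence recorded 1 h later.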

[7] = qHTS assay to identify small molecule agonists of the hypoxia (HIF-1) signaling pathway - cell viability counter screen (AID 1224844; calls by dose curve; note: nearly all actives have a fitted effect of over 50% in size; note: potency is the fitted concentration of half-maximal effect)
Summary of the method: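 Luminescent ATP content (CellTiter-Glo, 30 min, room temperature) served as the viability measure in HRE-bla ME-180 cells exposed to compounds for 17 hrs in low-serum medium (0.5% dialyzed FBS).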

[8] = qHTS assay to identify small molecule agonists of H2AX (AID 1224845; active = well fitted activation curve with a large enough effect in the signal ratio in the repeat runs, not every such curve was filed as active; the % refers to the signal ratio; note: % is set by controls: 0 for no effect and ±100 for the full control effect)
Summary of the method: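 Phospho-H2AX Ser139 measured by HTRF (ex 320 nm; em 665 and 620 nm) after 24 hr antibody incubation. Compounds, 15 concentrations, 0.76% DMSO, were applied to CHO-K1 cells for 3hr at 37C before lysis.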

[9] = qHTS assay to identify small molecule agonists of the hypoxia (HIF-1) signaling pathway (AID 1224846; active = well fitted activation curve with a large enough effect in the signal ratio in the repeat runs, not every such curve was filed as active; the % refers to the signal ratio; note: % is set by controls: 0 for no effect and ±100 for the full control effect)
Summary of the method: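 Measured by blue/green FRET after loading CCF4-AM: beta-lactamase expressed from a hypoxia response element in ME-180 cells. Test agents were delivered in DMSO and left 17 hrs; cells had been plated 5 hrs earlier in low-serum (0.5% dialyzed FBS) medium.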

[10] = qHTS assay to identify small molecule agonists of H2AX - cell viability counter screen (AID 1224847; calls by dose curve; note: nearly all actives have a fitted effect of over 30% in size; note: potency is the fitted concentration of half-maximal effect)
Summary of the method: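 Viability of CHO-K1 (wild type) cells after 3 hr compound exposure was measured by CellTiter-Glo luminescence.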

[11] = qHTS RealTime-Glo MT Cell Viability Assay in HepG2 cells - 24 hour (AID 1224867); note: nearly all actives have a fitted effect of over 50% in size; note: potency is the fitted concentration of half-maximal effect
Summary of the method: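 qHTS, HepG2, 600 cells/well, RealTime-Glo (NanoLuc + prosubstrate) added with cells; 5 h preincubation; DMSO compound addition; 37 C; luminescence at 0/8/16/24/32/40 h.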

[12] = qHTS RealTime-Glo MT Cell Viability Assay in HEK293 cells - 32 hour (AID 1224868); note: nearly all actives have a fitted effect of over 50% in size; note: potency is the fitted concentration of half-maximal effect
Summary of the method: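 Assay medium contained NanoLuc luciferase plus cell-permeant prosubstrate, added with HEK293 cells at 600 cells/well. After 5 h at 37 C/5% CO2 compounds were added; plates stayed at 37 C for 40 h with serial luminescence reads.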

[13] = A CellTox Green Cytotoxicity Assay to monitor cytotoxicity in HEK293 cells - 0 hour (AID 1224869); note: % is set by controls: 0 for no effect and ±100 for the full control effect; nearly all actives have a fitted effect of over 50% in size
Summary of the method: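 Each value comes from one timepoint of a single continuous run in which HEK293 cells with CellTox Green were exposed to compound for up to 40 h at 37 C, dye fluorescence rising with cell death.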

[14] = qHTS RealTime-Glo MT Cell Viability Assay in HepG2 cells - 40 hour (AID 1224870); note: nearly all actives have a fitted effect of over 50% in size; note: potency is the fitted concentration of half-maximal effect
Summary of the method: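 Real-time viability: cells seeded at 600 per well together with NanoLuc and cell-permeant prosubstrate, compounds added after 5 h incubation. Luminescence tracked at 0, 8, 16, 24, 32 and 40 h of exposure.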

[15] = qHTS assay to identify small molecule antagonists of the estrogen related receptor signaling pathway with the pleiotropic PPARgamma coactivator (PGC) from Tox21 10K library (AID 1224841; call rule not given here)
Summary of the method: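 Compound exposure ran 18 hours at 37 C in PGC/ERR cells (2,000/well) that had first rested 6 hours in a 37 C/5% CO2 incubator. Luciferase activity was then detected with One-Glo after a 30-minute room-temperature step.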

[16] = qHTS assay to identify small molecule agonists of the estrogen related receptor signaling pathway with the pleiotropic PPARgamma coactivator (PGC) from Tox21 10K library (AID 1224842); note: % is set by controls: 0 for no effect and ±100 for the full control effect; nearly all actives have a fitted effect of over 15% in size
Summary of the method: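 Luminescence from One-Glo (30 min, room temperature) measured after PGC/ERR cells had 18 h at 37 C with pinned compound (23 nL in DMSO). Cells had been seeded at 2,000 per well and pre-incubated 6 h.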

[17] = qHTS assay to identify small molecule antagonists of the estrogen related receptor (ERR) signaling pathway from Tox21 library (AID 1224848)
Summary of the method: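 Antagonist-mode screen of the Tox21 10K library in an NTP-provided ERR reporter cell line; 18 h compound exposure at 37 C, luminescence measured with ONE-Glo.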

[18] = qHTS assay to identify small molecule agonists of the estrogen related receptor (ERR) signaling pathway from Tox21 library (AID 1224849; calls by dose curve; note: % is set by controls: 0 for no effect and ±100 for the full control effect; nearly all actives have a fitted effect of over 15% in size); conditions: ERR reporter cell line, ONE-Glo luciferase, 18 h; at 92.4 µM (top of the series) unless noted
Summary of the method: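 We plated ERR reporter cells, waited 6 h, added compounds in DMSO by pin tool and incubated them 18 h at 37 C. ONE-Glo was then added and luminescence read after 30 min.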

[19] = qHTS assay to identify small molecule antagonists of the estrogen related receptor signaling pathway with the pleiotropic PPARgamma coactivator (PGC) from Tox21 10K library - cell viability counter screen (AID 1224840; active = well fitted cell-killing curve with a large enough effect in the repeat runs, not every such curve was filed as active; note: % is set by controls: 0 for no effect and ±100 for the full control effect; nearly all actives have a fitted effect of over 40% in size)
Summary of the method: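 Compounds in DMSO, alongside positive and negative controls, were pinned onto PGC/ERR cells (2,000 per well). Exposure lasted 17.5 hours at 37 C, followed by a 30-minute CellTiter-Fluor incubation and fluorescence reading.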

Nuclear receptor subfamily 1 group I member 3 (Homo sapiens), sequence (Q14994 whole entry, looked up): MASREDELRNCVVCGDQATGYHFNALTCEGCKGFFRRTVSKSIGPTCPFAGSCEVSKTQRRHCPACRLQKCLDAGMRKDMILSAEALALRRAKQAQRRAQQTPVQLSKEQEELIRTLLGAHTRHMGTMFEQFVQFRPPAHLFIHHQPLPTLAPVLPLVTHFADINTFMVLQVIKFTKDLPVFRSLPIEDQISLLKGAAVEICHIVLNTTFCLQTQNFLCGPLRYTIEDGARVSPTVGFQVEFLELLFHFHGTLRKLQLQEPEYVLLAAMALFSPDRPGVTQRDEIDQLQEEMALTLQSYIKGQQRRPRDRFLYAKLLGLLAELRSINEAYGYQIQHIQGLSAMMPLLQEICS
Thyrotropin receptor (Homo sapiens), sequence (P16473 whole entry, looked up): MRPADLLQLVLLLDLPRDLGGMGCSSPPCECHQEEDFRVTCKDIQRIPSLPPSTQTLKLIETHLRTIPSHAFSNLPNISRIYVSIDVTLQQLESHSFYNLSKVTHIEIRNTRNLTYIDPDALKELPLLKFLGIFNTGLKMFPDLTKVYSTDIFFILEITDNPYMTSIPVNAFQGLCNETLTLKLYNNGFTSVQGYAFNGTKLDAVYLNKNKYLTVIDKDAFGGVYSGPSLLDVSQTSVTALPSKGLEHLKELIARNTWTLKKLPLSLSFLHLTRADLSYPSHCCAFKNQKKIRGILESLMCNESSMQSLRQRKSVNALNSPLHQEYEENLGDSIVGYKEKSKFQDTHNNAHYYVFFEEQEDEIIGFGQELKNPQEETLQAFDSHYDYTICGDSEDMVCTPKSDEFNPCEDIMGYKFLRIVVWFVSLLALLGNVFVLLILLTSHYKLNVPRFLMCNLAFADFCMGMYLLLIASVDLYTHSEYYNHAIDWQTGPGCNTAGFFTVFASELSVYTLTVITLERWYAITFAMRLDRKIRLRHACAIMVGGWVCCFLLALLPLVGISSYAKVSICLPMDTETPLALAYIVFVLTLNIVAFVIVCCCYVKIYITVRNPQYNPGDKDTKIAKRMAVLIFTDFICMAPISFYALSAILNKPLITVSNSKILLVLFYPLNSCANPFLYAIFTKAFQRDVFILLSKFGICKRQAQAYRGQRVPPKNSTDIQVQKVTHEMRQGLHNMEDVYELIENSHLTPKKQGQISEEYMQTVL

Cc1ccc(O)c(C(C)(C)C)c1
inactive: Potency [1] | Potency [2] | Potency [3] | Potency [4] | Potency [5] | Potency [6] | Potency [7] | Potency [8] | Potency [9] | Potency [11] | Potency [12] | Potency [13] | Potency [14]
active: Potency [10] 89.6 µM

CCCCC(CC)COP(=O)(O)OCC(CC)CCCC (stereo not drawn)
active: Potency [1] 48.6 µM | Potency [15] 27.4 µM and 21.7 µM | Potency [7] 17.4 µM and 5.49 µM | Potency [17] 30.7 µM and 27.3 µM
inactive: Potency [2] | Potency [3] | Potency [4] | Potency [5] | Potency [16] | Potency [8] | Potency [10] | activity change, positive = activation [18] -51.6% and -55.8% | Potency [11] | Potency [13] | Potency [14]

Cc1cc2c(cc1C(F)(F)F)N(C(=O)Nc1ccc(Oc3cccnc3C)nc1)CC2
inactive: Potency [2] | Potency [3] | Potency [4] | Potency [5] | Potency [16] | Potency [9] | activity change, positive = activation [18] -42.2% | Potency [11] | Potency [13] | Potency [14]
active: Potency [1] 15.6 µM | Potency [15] 7.81 µM | Potency [10] 45.7 µM | Potency [17] 4.93 µM | Potency [12] 4.97 µM

CCCCCOc1ccccc1/C(=C\SC)n1ccnc1
active: Potency [1] 29.8 µM | Potency [15] 15 µM | Potency [6] 21.1 µM | Potency [7] 21.3 µM | Potency [17] 21.1 µM
inactive: Potency [2] | Potency [3] | Potency [19] | Potency [16] | activity change, positive = activation [18] -47.2% [at 42.5 µM] | Potency [11] | Potency [13] | Potency [14]

CC1=C(/C=C/C(C)=C/C=C/C(C)=C/C=O)C(C)(C)CCC1
inactive: Potency [13]
active: Potency [1] 27.1 µM | Potency [2] 54.2 µM | Potency [3] 68.2 µM | Potency [5] 15.3 µM | Potency [6] 6.82 µM | Potency [7] 30.7 µM | Potency [11] 54.6 µM | Potency [12] 19.4 µM

CCCC(C)c1ccccc1O (stereo not drawn)
inactive: Potency [1] | Potency [2] | Potency [3] | Potency [4] | Potency [5] | Potency [19] | Potency [8] | Potency [9] | Potency [11] | Potency [12] | Potency [13] | Potency [14]
active: Potency [10] 80 µM

CCCCCCCC[N+](CCCCCCCC)(CCCCCCCC)CCCCCCCC
active: Potency [1] 24.3 µM | Potency [2] 9.67 µM | Potency [3] 9.67 µM | Potency [4] 21.6 µM | Potency [7] 13.8 µM | Potency [10] 17.9 µM | Potency [17] 0.768 µM | Potency [11] 24.5 µM | Potency [12] 6.15 µM | Potency [14] 24.5 µM
inactive: Potency [5] | Potency [16] | activity change, positive = activation [18] -81.8% | Potency [13]
